# Reference: PubChem BioAssay AID2540 (Sanford-Burnham Center for Chemical Genomics, 2010)
# Out of some 330,000 compounds screened, about 4,100 (1.2%) were called active. The sample holds actives, similar compounds and a random draw of the others, so the mix is not that of the screen. A number with no mark means an inactive call. Rule as the data show it: active = inhibition above about 50%; inactive = the rest.
# Target: Sentrin-specific protease 8 (Homo sapiens) (UniProt Q96LD8)
# Assay: blockers of human SENP8 peptidase activity – biochemical, luminescence, primary screen (AID 2540)
# Conditions: purified SENP8, Z-RLRGG-aminoluciferin cleavage, at 10 µM, active compounds read high
# Sequence of Sentrin-specific protease 8 (Homo sapiens) (Q96LD8 whole entry, looked up): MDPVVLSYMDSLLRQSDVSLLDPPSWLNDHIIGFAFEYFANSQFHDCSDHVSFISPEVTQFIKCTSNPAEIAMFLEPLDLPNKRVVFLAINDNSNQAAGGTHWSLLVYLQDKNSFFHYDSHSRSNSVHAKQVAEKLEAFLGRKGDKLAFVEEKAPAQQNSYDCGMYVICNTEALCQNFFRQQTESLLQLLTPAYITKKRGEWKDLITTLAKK
row,SMILES,inhibition
1,Cn1cccc1C(=O)OCC(=O)c1ccc(Br)s1,75.8% (active)
2,CCc1ccc(Oc2coc3cc(O)ccc3c2=O)cc1,-15.7%
3,Cc1ccsc1C(=O)OCC(=O)c1cc(C)n(CC2CCCO2)c1C (configuration not stated),91.1% (active)
4,COc1cc(OC)cc(-c2c(C#Cc3ccsc3)c3cc(-c4ccc(OC)cc4F)ccc3n2C)c1,-6.93%
5,O=C(O)c1ccc(/C=N/Nc2nc(N3CCCCC3)nc(N3CCCCC3)n2)cc1,-10.8%
6,COc1ccc(C2=NOC(COC(=O)c3ccc4ccccc4n3)C2)cc1 (configuration not stated),-6.73%
7,COc1ccc(CNC(=O)Cc2ccc(-c3ccccc3)cc2)cc1OC,-1.75%
8,Clc1ccc(-c2csc(-c3ccncc3)n2)cc1,-22.5%
9,CN(C(=O)c1cc2c(=O)n3ccccc3nc2s1)C1CCCCC1,-2.55%
10,Nc1ccc(-c2nnc(-c3ccccc3)o2)cc1,40%
11,Nc1nonc1-c1noc(-c2ccc(Br)o2)n1,-7.25%
12,O=C(Nc1ccccc1)c1ccc2c(c1)OCCCO2,75.9% (active)
13,COc1ccc(C2OCC3(CO2)SC(=O)NC3=O)cc1OC (configuration not stated),-5.03%
14,O=C(Nc1nnc(C2CC2)s1)c1ccccn1,20.9%
15,Cc1ccc(NS(=O)(=O)c2ccc(C(C)C)cc2)cc1S(=O)(=O)N1CCOCC1,-8.64%
16,Cc1ccc(-n2c(-c3ccc(Cl)cc3)n[nH]c2=S)cc1,-0.548%
17,COc1ccc(Br)cc1C(=O)NC(=S)Nc1cc(-c2nc3ccccc3[nH]2)ccc1C,3.06%
18,Cc1ccc(C(=O)N/C(=C/c2cccnc2)C(=O)O)cc1,-10.8%
19,CN(CCO)c1ccc(/C=N/Nc2nncc3ccccc23)cc1,94.9% (active)
20,NC(=O)c1ccc(Nc2ccc3nonc3c2[N+](=O)[O-])cc1,2.67%
21,CC1(C)CC(=O)C(C=NCCN2CCN(C(=S)Nc3cccc(Cl)c3)CC2)=C(O)C1,0.407%

row,SMILES,inhibition
1,Cc1[nH]n(C(N)=S)c(=O)c1N=Nc1ccc(Cl)cc1Cl,95.6% (active)
2,O=S1(=O)CC/C(=N\Nc2ccc(F)cc2)c2ccsc21,-11.5%
3,COc1cccc(NC(=O)CSc2nnc(C3CCCCC3)n2N)c1,6.19%
4,O=C(Nc1ccccc1F)c1ccc2c(c1)OCO2,65.2% (active)
5,CNC(=S)Nc1ccc([N+](=O)[O-])cc1,-4.02%
6,Cc1cc(C(=O)CCl)c(C)n1CC1COc2ccccc2O1 (configuration not stated),-8.88%
7,COc1ccc(C(=O)Nc2ccc3nc(N4CCCCC4)cc(C)c3c2)cc1OC,1.68%
8,O=C(CNS(=O)(=O)c1ccc(Br)s1)NCc1ccc2c(c1)OCO2,-11.1%
9,CCOC(=O)c1cnc(COc2ccccc2Cl)[nH]c1=O,-10.8%
10,CS(=O)(=O)Nc1cccc(-c2cn3ccccc3n2)c1,-1.75%
11,CCC(C)NC(=O)/C=C/c1ccc(S(=O)(=O)NCc2ccco2)cc1 (configuration not stated),-7.51%
12,O=c1c2ccccc2ncn1/N=C/c1ccccc1,80.9% (active)
13,Cc1ccc(-c2nc(CSCC(=O)NC3CCN(Cc4ccccc4)CC3)c(C)o2)cc1,-1.87%
14,Cc1cc(C)c(NC(=S)N2CCCC2C(=O)O)c(C)c1 (configuration not stated),-2.97%
15,CCN(CC)CCn1c2c(c(SCC(=O)Nc3nc4ccccc4s3)nc1=O)CCCC2,3.66%
16,CC(C)N(C(=O)Cn1cc(SCC(=O)N2CCCC2)c2ccccc21)C(C)C,55.6% (active)
17,COc1cc(C(=O)NCC2(c3ccccc3)CCCC2)ccc1OC(C)C,1.28%
18,O=C(NCc1cccnc1)c1cccc(-c2cc3ccccc3oc2=O)c1,-8.55%
19,O=C(Nc1ccc(NC(=O)c2ccc3c(c2)OCO3)cc1)c1cccc(Cl)c1,-4.6%
20,Cc1ccccc1N/N=C/c1ccc(N2CCOCC2)cc1,-7.47%
21,CN=C(NC#N)NCCSCc1nc[nH]c1C,-4.47%

row,SMILES,inhibition
1,Cc1ccccc1-n1nnc2c(=O)oc3ccccc3c21,-6.33%
2,Cc1ccc(Nc2cc(C)nc3c(C)ccc([N+](=O)[O-])c23)cc1,-13.4%
3,COc1cccc(C(=O)Nc2ccc(N3CCCC3)cc2)c1,96.4% (active)
4,Cc1cc(OC(=O)c2ccc(OC(C)C)cc2)c([N+](=O)[O-])c(=O)[nH]1,1.33%
5,Cc1c(CCO)c(=O)[nH]n1C(=O)c1c(F)cccc1F,13.4%
6,N/C(=N\OC(=O)c1cc(-c2ccccc2)nc2ccccc12)c1ccncc1,-5.5%
7,Clc1ccc(Nc2nc(-c3cccs3)cs2)nc1,10.9%
8,CCOC(=O)C1CCN(S(=O)(=O)c2ccc3c(c2)N(C(C)=O)CCO3)CC1,-1.03%
9,O=C(CSc1nc2ncccc2[nH]1)Nc1ccc2c(c1)OCCO2,-1.02%
10,N/C(=N\OC(=O)CCC1CCCCC1)c1ccccn1,70.6% (active)
11,COc1ccc(N2CCN(C(=O)CNS(=O)(=O)c3ccc(C)c(C)c3)CC2)cc1,-6.38%
12,N#C/C(=C\c1cccnc1)C(=O)Nc1ccc(SC(F)F)cc1,7.81%
13,CCN(c1ccccc1)S(=O)(=O)c1cc2c(cc1C)n(C)c(=O)c(=O)n2C,-13.5%
14,Cc1ccc(-c2cn3cc(C)ccc3n2)cc1,84.7% (active)
15,CN(C)c1cc(-c2ccc(F)cc2)oc(=O)c1Cl,2.47%
16,Nc1nc(NCc2ccccc2)n(-c2ccccc2)n1,4.17%
17,CN(C)c1ccc(/C=C/C(=O)c2ccc(O)cc2)cc1[N+](=O)[O-],-28.3%
18,C#CCOCCOCCOCCNc1nc(N2CCN(C(=O)[C@H](CCCN=C(N)N)n3cc(C(N)[C@@H](C)CC)nn3)CC2)nc(N2CCN(C(=O)[C@H](CO)n3cc([C@@H](N)C(C)C)nn3)CC2)n1 (some centres not stated),5.69%
19,COc1ccc(N(CC(=O)N/N=C/c2cccc3c2OCCO3)S(=O)(=O)c2ccc(NC(C)=O)cc2)cc1,-14.1%
20,COc1cc(C2C(C(=O)c3cccs3)=C(O)C(=O)N2CCN2CCOCC2)ccc1OCCC(C)C (configuration not stated),-3.6%
